# A structure can be active in one record and inactive in another. Active and inactive are the calls of the source. How the source made its calls: active means hit-call score of the fitted dose curve at least 0.9, where 1 is the maximum; inactive means score below 0.9.
# Legend:
# [1] = ATG_M_61_CIS: Attagene CIS-FACTORIAL HepG2 Assay for M61 Transcription Factor (Internal Marker) (AID 2282937); conditions: HepG2 Attagene CIS-FACTORIAL M61 internal marker reporter; actives raise or lower the signal
# Procedure, shortened: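 Using transiently transfected HepG2 liver cells, reporter transcript levels were assessed 24 h post-dosing by RT-PCR and capillary electrophoresis. Changes in either direction were fitted relative to DMSO controls.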
# [2] = ATG_EGR_CIS: Attagene CIS-FACTORIAL HepG2 Assay for human Early Growth Response 1 (EGR1) (AID 2282938); conditions: HepG2 Attagene CIS-FACTORIAL EGR reporter mRNA; actives raise or lower the signal
# Procedure, shortened: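 Fluorescent capillary-electrophoresis signal of reporter cDNA fragments serves as read-out. HepG2 cells bear transiently transfected cis-promoter reporter units and are exposed 24 h; gain- or loss-of-signal is fitted against DMSO.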
# [3] = ATG_M_19_CIS: Attagene CIS-FACTORIAL HepG2 Assay for M19 Transcription Factor (Internal Marker) (AID 2282939); conditions: HepG2 Attagene CIS-FACTORIAL M19 internal marker reporter; actives raise or lower the signal
# Procedure, shortened: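 Chemical-treated HepG2 (24 h) with MRTU constructs; reporter transcripts detected by fluorescent RT-PCR fragment analysis on capillary electrophoresis. Internal background marker, DMSO as baseline.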
# [4] = ATG_ERE_CIS: Attagene CIS-FACTORIAL HepG2 Assay for Estrogen Response Element (ERE) (AID 2282940); conditions: HepG2 ERE cis-reporter, Attagene RNA transcript; actives raise or lower the signal
# Procedure, shortened: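 Human liver cells (HepG2) bearing transiently transfected, promoter-regulated reporter units were exposed 24 h. Reporter mRNA induction was detected by capillary electrophoresis of labelled RT-PCR products and fitted bidirectionally to DMSO.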
# [5] = ATG_Ets_CIS: Attagene CIS-FACTORIAL HepG2 Assay for human Erythroblast Transformation Specific (ETS) (AID 2282941); conditions: HepG2 ETS cis-reporter transcription; AC50: actives raise or lower the signal unless noted; outcome: actives raise or lower the signal unless noted
# Procedure, shortened: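 Cis-regulated reporter mRNA induction in HepG2 (transient transfection), 24 h exposure, RT-PCR plus capillary electrophoresis detection; DMSO serves as negative control and baseline.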
# [6] = target: Hepatocyte nuclear factor 3-beta (Homo sapiens) (UniProt Q9Y261); test: ATG_FoxA2_CIS: Attagene CIS-FACTORIAL HepG2 Assay for human Forkhead box A2 (FOXA2) (AID 2282942); conditions: HepG2 cis-reporter transcription factor activity, 24 h; actives raise or lower the signal
# Chain of Hepatocyte nuclear factor 3-beta (Homo sapiens) (Q9Y261 whole entry, looked up, the tested form may be a part): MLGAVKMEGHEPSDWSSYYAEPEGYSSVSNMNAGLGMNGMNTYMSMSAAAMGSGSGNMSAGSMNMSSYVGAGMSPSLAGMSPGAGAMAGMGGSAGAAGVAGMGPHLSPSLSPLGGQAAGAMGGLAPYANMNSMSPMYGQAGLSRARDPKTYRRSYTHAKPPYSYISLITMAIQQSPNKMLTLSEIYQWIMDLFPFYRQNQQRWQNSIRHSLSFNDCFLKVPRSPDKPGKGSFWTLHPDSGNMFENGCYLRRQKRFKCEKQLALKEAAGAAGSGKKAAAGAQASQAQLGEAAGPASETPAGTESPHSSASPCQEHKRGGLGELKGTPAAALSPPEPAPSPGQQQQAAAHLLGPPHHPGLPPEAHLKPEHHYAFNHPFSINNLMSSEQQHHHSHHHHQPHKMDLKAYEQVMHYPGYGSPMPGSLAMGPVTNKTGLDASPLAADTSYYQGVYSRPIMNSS
# Procedure, shortened: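 Fluorescence signal of reporter cDNA fragments, separated by capillary electrophoresis, reflects endogenous transcription factor activity in transfected HepG2 after 24 h. Both increases and decreases fitted against DMSO.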
# [7] = ATG_FoxO_CIS: Attagene CIS-FACTORIAL HepG2 Assay for human Forkhead box O (FoxO) (AID 2282943); conditions: HepG2 Attagene cis-reporter, FoxO element, mRNA; actives raise or lower the signal
# Procedure, shortened: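 Transfected HepG2 reporter cells exposed to test chemical for 24 h; reporter RNA measured by reverse transcription, PCR and fluorescent capillary electrophoresis; curves fitted for increases and decreases against DMSO.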
# [8] = ATG_GATA_CIS: Attagene CIS-FACTORIAL HepG2 Assay for human GATA Binding Protein (AID 2282944); conditions: HepG2 GATA cis-element reporter, Attagene multiplex mRNA; actives raise or lower the signal
# Procedure, shortened: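 Transfected cis-reporter HepG2 cells were treated with chemicals for 24 hours. Total RNA was then converted to cDNA, amplified with reporter-specific primers and analysed by fluorescent capillary electrophoresis, using DMSO-treated wells as baseline.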
# [9] = ATG_GLI_CIS: Attagene CIS-FACTORIAL HepG2 Assay for human Zinc Finger Protein GLI1 (AID 2282945); conditions: HepG2, Attagene cis-factorial reporter mRNA, GLI element; actives raise or lower the signal
# Procedure, shortened: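 Transiently transfected HepG2 cells report endogenous transcription factor activity via cis-element-driven reporter units. After 24 h compound exposure, reporter mRNA was measured by RT-PCR with capillary electrophoresis; bidirectional fitting against DMSO baseline.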
# [10] = target: Bile acid receptor (Homo sapiens) (UniProt Q96RI1); test: ATG_IR1_CIS: Attagene CIS-FACTORIAL HepG2 Assay for human Nuclear Receptor Subfamily 1 Group H Member 4 (NR1H4), IR1 submotif (AID 2282946); conditions: IR1 reporter transcription, actives raise or lower the signal
# Chain of Bile acid receptor (Homo sapiens) (Q96RI1 whole entry, looked up): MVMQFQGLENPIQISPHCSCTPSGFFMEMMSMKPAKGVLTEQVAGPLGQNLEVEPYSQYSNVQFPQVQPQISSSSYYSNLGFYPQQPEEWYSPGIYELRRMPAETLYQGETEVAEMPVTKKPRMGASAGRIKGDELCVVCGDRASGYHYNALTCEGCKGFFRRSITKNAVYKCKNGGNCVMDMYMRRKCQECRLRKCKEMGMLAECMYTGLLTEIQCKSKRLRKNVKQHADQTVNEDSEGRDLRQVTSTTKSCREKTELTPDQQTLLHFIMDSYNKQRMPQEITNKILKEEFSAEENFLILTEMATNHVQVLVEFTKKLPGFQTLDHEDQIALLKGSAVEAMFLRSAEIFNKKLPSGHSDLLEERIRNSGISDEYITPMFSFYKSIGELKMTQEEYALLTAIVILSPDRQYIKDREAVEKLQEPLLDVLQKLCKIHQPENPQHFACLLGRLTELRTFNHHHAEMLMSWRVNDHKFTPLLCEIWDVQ
# Procedure, shortened: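 Fluorescence of capillary-separated, HpaI-digested RT-PCR reporter products gave IR1-element mRNA induction in HepG2 cells 24 h after dosing. Endogenous transcription factors drove the cis-regulated reporters; activity was fitted bidirectionally against DMSO.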
SMILES,outcome [1],outcome [2],outcome [3],outcome [4],outcome [5],outcome [6],outcome [7],outcome [8],outcome [9],outcome [10],AC50 [5],AC50 [4],AC50 [2],AC50 [3],AC50 [7],AC50 [9]
O=C(c1cc(O)c(O)c(O)c1)c1ccc(O)c(O)c1O,inactive,inactive,inactive,inactive,inactive,inactive,inactive,inactive,inactive,inactive,–,–,–,–,–,–
Cc1ccc2ccc3ccc(C)cc3c2c1,inactive,inactive,inactive,inactive,inactive,–,inactive,inactive,inactive,inactive,–,–,–,–,–,–
O=C(CC(=O)C(F)(F)C(F)(F)C(F)(F)F)c1cccs1,inactive,inactive,inactive,inactive,–,inactive,–,inactive,inactive,–,12.1 µM [setting not given] (active),–,–,–,–,–
CCOC=O,inactive,inactive,inactive,–,inactive,–,inactive,inactive,inactive,–,–,59.3 µM (active),–,–,–,–
C=COC(=O)C(C)(C)CCCCCC,inactive,inactive,inactive,–,inactive,–,inactive,inactive,inactive,inactive,–,100 µM (active),–,–,–,–
C=CC(C)(CCC=C(C)C)OC(C)=O (configuration not stated),inactive,inactive,inactive,inactive,inactive,inactive,inactive,inactive,inactive,inactive,–,–,–,–,–,–
CCCCC(CC)C(=O)OCCOCCOCCOCCOC(=O)C(CC)CCCC (configuration not stated),inactive,inactive,inactive,inactive,inactive,–,inactive,inactive,inactive,inactive,–,–,–,–,–,–
COc1cccc(O)c1,inactive,inactive,inactive,inactive,inactive,inactive,inactive,inactive,inactive,inactive,–,–,–,–,–,–
O=P(O)(O)CCC(F)(F)C(F)(F)C(F)(F)C(F)(F)C(F)(F)C(F)(F)F,inactive,inactive,inactive,inactive,inactive,inactive,inactive,inactive,inactive,inactive,–,–,–,–,–,–
Clc1ccc2c(Cl)ccnc2c1,inactive,inactive,inactive,inactive,inactive,–,inactive,inactive,inactive,–,–,–,–,–,–,–
c1ccc(CNc2ncnc3c2ncn3C2CCCCO2)cc1 (configuration not stated),inactive,inactive,inactive,inactive,inactive,–,inactive,inactive,inactive,–,–,–,–,–,–,–
CCOC=C(C(=O)OCC)C(=O)OCC,inactive,inactive,inactive,inactive,inactive,–,inactive,inactive,inactive,–,–,–,–,–,–,–
CCC(=O)O,inactive,inactive,inactive,inactive,inactive,–,inactive,inactive,inactive,–,–,–,–,–,–,–
C=CC(=O)OCC(CO)(COCC(COC(=O)C=C)(COC(=O)C=C)COC(=O)C=C)COC(=O)C=C,inactive,–,–,inactive,inactive,–,–,inactive,inactive,inactive,–,–,3.04 µM (active),16.2 µM (active),3.66 µM (active),–
CC(C)(C)C1CCCCC1O (configuration not stated),inactive,inactive,inactive,inactive,inactive,inactive,inactive,inactive,inactive,inactive,–,–,–,–,–,–
O=CC(F)(F)C(F)(F)C(F)(F)C(F)F,inactive,inactive,inactive,inactive,inactive,–,inactive,inactive,inactive,inactive,–,–,–,–,–,–
FC(F)=C(F)C(F)(F)C(F)(F)C(F)(F)C(F)F,inactive,inactive,inactive,inactive,inactive,–,inactive,inactive,inactive,inactive,–,–,–,–,–,–
OCCN1CN(CCO)CN(CCO)C1,inactive,–,inactive,–,inactive,inactive,inactive,inactive,–,–,–,–,173 µM (active),–,–,162 µM (active)
CC(=O)CC(C)C,inactive,inactive,inactive,–,inactive,inactive,inactive,inactive,inactive,–,–,–,–,–,–,–
CCCCCCCCC(C)=O,inactive,inactive,inactive,–,inactive,inactive,inactive,inactive,inactive,–,–,–,–,–,–,–
O=S(=O)(O)c1ccc2cc(O)ccc2c1,inactive,inactive,inactive,–,inactive,inactive,inactive,inactive,inactive,–,–,–,–,–,–,–
O=C1NS(=O)(=O)c2ccccc21,inactive,inactive,inactive,–,inactive,inactive,inactive,inactive,inactive,–,–,–,–,–,–,–
CCCCCCCCCCCCCCC,inactive,inactive,inactive,–,inactive,inactive,inactive,inactive,inactive,–,–,–,–,–,–,–
O=C(NCc1ncc(C(F)(F)F)cc1Cl)c1c(Cl)cccc1Cl,inactive,inactive,inactive,inactive,inactive,–,inactive,inactive,inactive,inactive,–,–,–,–,–,–
CNNCc1ccc(C(=O)NC(C)C)cc1,inactive,inactive,inactive,–,inactive,inactive,inactive,inactive,inactive,–,–,–,–,–,–,–
